From the supplement of paper PMC6522484
± gives the standard deviation of the averaged measurements.

Legend:
DLD1 [1] = assay: cell viability (CellTiter-Glo) relative to plate median (fraction of plate median); higher = more viable cells; conditions: 5 µM; treatment time 24 h; reporter: 7TFP
Method in brief: (§1)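 Cells were seeded in 384-well plates; these were colorectal cancer lines stably transduced with lentiviral 7TFP or TCF4/Wnt firefly luciferase reporters. After 24 h, library compounds went in at a final 5 µM, and exposure lasted 24 h. Parallel plates were then read for firefly luciferase or CellTiterGlo luminescence, each well normalised to its plate median, with two independent replicates averaged.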

HCT116 = assay: as above; conditions: 5 µM; treatment time 24 h; reporter: TCF4/Wnt
Method in brief: as §1

SW480 [2] = assay: as above; conditions: 5 µM; treatment time 24 h; reporter: 7TFP
Method in brief: as §1

DLD1 [3] = assay: TCF/Wnt firefly luciferase reporter signal relative to plate median (fraction of plate median); higher = higher Wnt reporter signal; conditions: 5 µM; treatment time 24 h; reporter: 7TFP
Method in brief: as §1

SW480 [4] = assay: as above; conditions: 5 µM; treatment time 24 h; reporter: 7TFP
Method in brief: as §1

Compound	cell viability (DLD1 [1])	cell viability (HCT116)	cell viability (SW480 [2])	TCF/Wnt firefly luciferase reporter signal (DLD1 [3])	TCF/Wnt firefly luciferase reporter signal (SW480 [4])
COc1ccc(-c2cc(=O)c3c(OC)c(OC)c(OC)cc3o2)cc1OC	1.01 ± 0.022	1.055 ± 0.0071	1.015 ± 0.0071	1.07 ± 0.13	1.15 ± 0.16
O=c1[nH]c(=O)n([C@H]2C[C@H](O)[C@@H](CO)O2)cc1F	0.609 ± 0.026	1.05 ± 0.057	0.963 ± 0.024	0.688 ± 0.12	0.971 ± 0.069
O=c1ccn([C@@H]2O[C@H](COP(=O)(O)OP(=O)(O)OP(=O)(O)O)[C@@H](O)[C@H]2O)c(=O)[nH]1	0.986 ± 0.091	0.89 ± 0.016	1.04 ± 0.064	0.921 ± 0.27	0.958 ± 0.14
CC1(C)O[C@@H]2C[C@H]3[C@@H]4CCC5=CC(=O)C=C[C@]5(C)[C@@]4(F)[C@@H](O)C[C@]3(C)[C@]2(C(=O)CO)O1	0.955 ± 0.027	0.965 ± 0.024	1.03 ± 0.042	1.09 ± 0.021	0.951 ± 0.051
O=C(O)c1ccccc1Nc1cccc(C(F)(F)F)c1	0.967 ± 0.0099	0.934 ± 0.042	0.95 ± 0.011	0.96 ± 0.057	1.07 ± 0.064
CCOC(=O)n1ccn(C)c1=S	0.985 ± 0.05	1.12	1.01 ± 0.035	0.9725 ± 0.0021	1.04 ± 0.014
C=CC(C)(O)CCC=C(C)CCC=C(C)C (mixture of isomers)	1.09	0.977 ± 0.075	0.94 ± 0.0028	0.8335 ± 0.00071	0.851 ± 0.15
NC(=O)c1cccc(N)c1	0.983 ± 0.039	1.01 ± 0.062	0.9685 ± 0.0035	0.959 ± 0.13	0.853 ± 0.09
CCOC(=O)c1c(C)c(Cl)c(O)c(Cl)c1O	0.991 ± 0.042	0.987 ± 0.013	0.9025 ± 0.0078	0.966 ± 0.013	0.994 ± 0.052
C=CC(C1=CC(=O)C=CC1=O)c1ccccc1 (stereo not given)	0.965 ± 0.064	0.884 ± 0.098	0.943 ± 0.038	0.885 ± 0.022	0.984 ± 0.037
COc1ccc2oc3ccccc3c(=O)c2c1	1.075 ± 0.0071	1.05 ± 0.078	1.09 ± 0.05	1.15 ± 0.13	1.1 ± 0.078
COc1ccc(C(=O)CC(=O)c2ccc(C(C)(C)C)cc2)cc1	0.879 ± 0.2	0.904 ± 0.032	1.01 ± 0.021	1 ± 0.098	1.04 ± 0.18
NCCCCCC(=O)O	0.888 ± 0.054	1.02 ± 0.014	0.972 ± 0.083	1 ± 0.11	1.01 ± 0.081
O=C(Nc1ccc(C(=O)O)c(O)c1)c1ccccc1	1.065 ± 0.0071	0.924 ± 0.011	1.01 ± 0.032	0.83 ± 0.016	1.07 ± 0.05
